# In PubChem BioAssay (NCATS):
# “And” between values parts separate entries of the source, which are not always exact repeats. Identical values can stand only once. Results filed as inconclusive are left out. Entries that show only a call come without a potency. The source made the active and inactive calls. Unless noted, calls come from the whole dose curve; as a rule, active = well fitted curve in the direction sought with a large enough effect; inconclusive = small, poorly fitted or top-dose-only effect, or another doubt; inactive = no such curve, though single readings can be large; an effect the other way counts as inactive or inconclusive.
# How the values were obtained:
# [1] = molecular target: Guanine nucleotide-binding protein G(i) subunit alpha-1 (Homo sapiens) (UniProt P63096); assay: qHTS Assay for Inhibitors of RGS12 GoLoco Motif Activity (Green Fluorophore) (AID 879); details: Galphai1/FITC-RGS12 GoLoco peptide, fluorescence polarization; series mostly up to 57.1 µM;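 note: negative values mean loss of peptide binding seen as reduced polarization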
# Procedure, shortened: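 Fluorescence polarization assay: 50 nM Gαi1 with 10 nM FITC-labeled RGS12 GoLoco peptide in 10 mM Tris pH 7.5, 150 mM NaCl, 0.1 mM GDP, 0.05% NP40, 10 min at room temperature with compound.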
# [2] = molecular target: Cytochrome P450 2C9 (Homo sapiens) (UniProt P11712); assay: qHTS Assay for Inhibitors and Substrates of Cytochrome P450 2C9 (AID 883); details: recombinant CYP2C9, luciferin-H luminescence, 60 min; series mostly up to 57.1 µM; note: nearly all actives have a fitted effect of over 60% in size; note: potency is the fitted concentration of half-maximal effect
# Procedure, shortened: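 Human CYP2C9 (10nM) with Luciferin-H at 100uM (its KM) in 25mM KPO4; compound preincubated 10 min at 37C, then NADPH regeneration for 60 min at 37C. Luciferin read by luminescence after detection reagent; normalized to 57uM sulphaphenazole as full inhibition.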
# [3] = qHTS Assay for Identification of Small Molecule Agonists for Thrombopoietin (TPO) Signaling Pathway (AID 917); details: TPO signaling pathway reporter cells, agonist qHTS, stimulated with TPO at its EC50; series mostly up to 38.5 µM
# Procedure, shortened: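 Murine Ba/F3 cells expressing human TPO receptor and GPIIb-promoter luciferase, IL-3-starved overnight, given compound plus TPO at 26 pM (EC50). After 24 h at 37 C, 5% CO2, luminescence read.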
# [4] = molecular target: Pyruvate kinase (Leishmania mexicana) (UniProt Q27686); assay: qHTS Validation Assay for Inhibitors of Leishmania Mexicana Pyruvate Kinase (AID 945); details: purified L. mexicana pyruvate kinase, enzyme activity, E451W mutant enzyme; series mostly up to 57.5 µM
# Procedure, shortened: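 Compounds are tested as eight-point concentration series. Reactions contain 0.2 nM LmPYK E451W, 0.5 mM PEP, 0.1 mM ADP, 7 mM MgCl2 and 50 mM KCl at pH 7.2, run 1 h at room temperature, then read by PKLight luminescence.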
# [5] = molecular target: Pyruvate kinase PKM (Homo sapiens) (UniProt P14618); assay: qHTS Assay for Activators of Human Muscle Pyruvate Kinase (AID 954; active = well fitted curve in the direction sought with a large enough effect, not every such curve was filed as active); details: purified human muscle pyruvate kinase, luciferase-coupled luminescence, 1 h; series mostly up to 57.5 µM
# Procedure, shortened: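 Human PKM2 activity is measured as ATP generation, detected by luciferase-coupled luminescence. The enzyme (0.1 nM) acts on 0.5 mM PEP and 0.1 mM ADP for 1 h at ambient temperature; data are normalized to uninhibited and full-inhibition wells.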
# [6] = Cellular Toxicity (caspase-3) Hek293 (AID 664); details: HEK293 caspase-3 activation, DMSO = 0%, 100 µM tamoxifen = 100%; series mostly up to 92.2 µM;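 note: cells exposed to compound for 16 h at 37 °C before readout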
# Procedure, shortened: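 Cells plated, 5 hr at 37 °C; compounds added; 16 hr at 37 °C; Caspase-Glo 3/7 reagent, 20 min RT; luminescence read. Activation expressed relative to DMSO and 100 uM tamoxifen, AC50 by Hill model.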
# [7] = Cellular Toxicity (caspase-3) N2a (AID 665); details: N2a cells, luminescence, normalized: DMSO 0%, 10 µM staurosporine 100%; series mostly up to 92.2 µM;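 note: compound exposure lasted 16 h at 37 °C before readout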
# Procedure, shortened: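 N2a cells, 1500/well, 5 h settle at 37 °C; cpd 16 h, 37 °C; Caspase-Glo 3/7, 1 h RT; luminescence. Norm: DMSO = 0, 10 uM staurosporine = 100%. AC50, Hill fit.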
# [8] = Cellular Toxicity (caspase-3) NIH 3T3 (AID 666); details: NIH 3T3 caspase-3 activation, apoptosis/toxicity, 0% DMSO, 100% is 100 µM tamoxifen; series mostly up to 92.2 µM;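 note: caspase signal read after 16 h compound exposure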
# Procedure, shortened: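 Luminescence from aminoluciferin released by caspase-3/7 cleavage of a peptide substrate served as read-out. Mouse fibroblast NIH 3T3 cells were exposed to compounds over a concentration range for 16 hours, and AC50 values came from standard Hill modelling.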
# [9] = Cellular Toxicity (caspase-3) Renal Proximal Tubule (AID 667); details: renal proximal tubule cells, primary cells freshly taken from rat, solvent-only wells 0%, staurosporine 100%; series mostly up to 91.7 µM;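 note: cells exposed to compound for 16 hours at 37 °C before detection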
# Procedure, shortened: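 Freshly isolated primary rat kidney proximal tubule cells, 1000/well, treated 16 hr at 37 °C, then Caspase-Glo 3/7 luminescence after 1 hr. Normalized to DMSO and 10 uM staurosporine; AC50 from Hill fit.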
# [10] = Confirmation and Secondary Assay for Modulators of Hemoglobin Beta Chain Splicing at IVS2 654 locus (AID 910); details: HeLa EGFP-654 splicing reporter, GFP fluorescence, 48 h; series mostly up to 46.1 µM;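 note: HeLa cells stably carrying EGFP split by mutant beta-globin IVS2-654 intron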
# Procedure, shortened: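 HeLa cells stably expressing EGFP interrupted by β-globin IVS2-654 intron, seeded overnight in Opti-MEM/2% FCS, then treated 2 days at 37 °C. Restored splicing read as total peak GFP intensity per well by laser scanning cytometry (488 nm excitation, 500–520 nm emission); 500 nM antisense PNA as control.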
# [11] = Cell Viability - LYMP2-001 (AID 921); details: LYMP2-001 lymphoblastoid cell viability; series mostly up to 92.2 µM; note: nearly all actives have a fitted effect of over 70% in size
# Procedure, shortened: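 Human lymphoblastoid LYMP2-001 cells, 2500 per well, in complete medium, treated 24 h at 37 C. Viability from cellular ATP by CellTiter-Glo luminescence; AC50 from Hill-equation fits of qHTS concentration-response.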
# [12] = Confirmation and Secondary Assay for Modulators of Hemoglobin Beta Chain Splicing at IVS2 705 locus (AID 930); details: HeLa EGFP-705 splicing reporter, GFP fluorescence, 48 h; series mostly up to 46.1 µM;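 note: HeLa cells stably expressing the EGFP-705 splicing reporter; GFP fluorescence per well restored by corrected splicing of the IVS2-705 intron in EGFP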
# Procedure, shortened: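 Fluorescence gain (488 nm laser, 500-520 nm PMT) reflects restored correct splicing of a mutant IVS2-705 intron inside EGFP in stably transfected HeLa cells after 2-day compound treatment.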
# [13] = MultiTox-Fluor Cytotoxicity Assay - LYMP1-001 - Dead Cells (AID 946); details: LYMP1-001 lymphoblastoid cells, dead-cell protease fluorescence; series mostly up to 92.2 µM
# Procedure, shortened: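 Cytotoxicity as increased dead-cell protease fluorescence (bis-AAF-R110, 485/520 nm), read 60 min after MultiTox-Fluor reagent. Human lymphoblastoid line exposed 16 h; Hill-fitted AC50, with DMSO as 0% and 15 uM tetraoctylammonium bromide as 100%.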
# [14] = MultiTox-Fluor Cytotoxicity Assay - LYMP1-001 - Live Cells (AID 947); details: LYMP1-001 lymphoblastoid cells, live-cell protease fluorescence viability; series mostly up to 92.2 µM
# [15] = Cell Viability - LYMP1-002 - Assay at 16 hr (AID 948); details: LYMP1-002 lymphoblastoid cell viability; series mostly up to 92.2 µM
# Procedure, shortened: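 LYMP1-002 human lymphoblastoid cells, 2500/well, were treated with compounds for 16 hr at 37 C in complete medium. Viability was read as intracellular ATP by CellTiter-Glo luminescence, and AC50 was derived from a Hill fit to concentration-response data.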
# [16] = molecular target: Cytochrome P450 3A4 (Homo sapiens) (UniProt P08684); assay: qHTS Assay for Inhibitors and Substrates of Cytochrome P450 3A4 (AID 884); details: recombinant CYP3A4, Luciferin-PPXE luminescence; series mostly up to 57.1 µM; note: nearly all actives have a fitted effect of over 50% in size; note: potency is the fitted concentration of half-maximal effect
# Procedure, shortened: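 20 nM human CYP3A4 with 25 uM Luciferin-PPXE (at KM) in 200 mM KPO4, preincubated 10 min with compound; NADPH regeneration started a 60 min RT reaction. Luciferin detected by luminescence, normalized to 57 uM ketoconazole as full inhibition.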
# [17] = molecular target: Cytochrome P450 3A4 (Homo sapiens) (UniProt P08684); assay: qHTS Assay for Activators of Cytochrome P450 3A4 (AID 885); details: recombinant CYP3A4, Luciferin-PPXE luminescence, 60 min; series mostly up to 57.1 µM; note: nearly all actives have a fitted effect of over 65% in size
# Procedure, shortened: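 Signal was normalized against complete inhibition by 57 uM ketoconazole. The reaction used 20nM CYP3A4 with 25uM Luciferin-PPXE, 10-min compound preincubation and a 60-min NADPH-supported step at RT.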
# [18] = molecular target: Cytochrome P450 2D6 (Homo sapiens) (UniProt P10635); assay: qHTS Assay for Inhibitors and Substrates of Cytochrome P450 2D6 (AID 891); details: recombinant CYP2D6, luciferin-ME EGE luminescence; series mostly up to 57.1 µM; note: nearly all actives have a fitted effect of over 60% in size; note: potency is the fitted concentration of half-maximal effect
# Procedure, shortened: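 Human CYP2D6 (5 nM) with 30 uM Luciferin-ME EGE (at Km) in 100 mM KPO4, compound preincubated 10 min, then NADPH regeneration system for 60 min at room temperature. Luciferin read by luminescence; normalized to 1.43 uM quinidine.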
# [19] = molecular target: Cytochrome P450 2C19 (Homo sapiens) (UniProt P33261); assay: qHTS Assay for Inhibitors and Substrates of Cytochrome P450 2C19 (AID 899); details: recombinant CYP2C19, luciferin-H EGE luminescence; series mostly up to 57.1 µM; note: nearly all actives have a fitted effect of over 60% in size; note: potency is the fitted concentration of half-maximal effect
# Procedure, shortened: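 5 nM human CYP2C19 with 10uM Luciferin-H EGE (at KM) in 50mM KPO4, compound preincubated 10 min at 37C, then NADPH regeneration for 60 min at 37C. Luciferin read by luminescence after detection reagent; normalized to 57uM ketoconazole as full inhibition.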
# [20] = molecular target: Muscarinic acetylcholine receptor M1 (Rattus norvegicus) (UniProt P08482); assay: qHTS Assay for Antagonists of Acetylcholine Muscarinic M1 Receptor: Measurement of IP-One Response (AID 944); details: CHO-M1 cells, IP-One HTRF, antagonist mode; series mostly up to 46.1 µM; note: nearly all actives have a fitted effect of over 75% in size
# Procedure, shortened: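 M1-CHO (rat), 2000 cells/well, overnight recovery; cpd 10 min; carbachol EC80 (200 nM), 30 min, HEPES buffer + 50 mM LiCl pH 7.4; IP-One HTRF, Ex 337, Em 620/665 nm.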
# Pyruvate kinase (Leishmania mexicana), sequence (Q27686 2-499 E452W): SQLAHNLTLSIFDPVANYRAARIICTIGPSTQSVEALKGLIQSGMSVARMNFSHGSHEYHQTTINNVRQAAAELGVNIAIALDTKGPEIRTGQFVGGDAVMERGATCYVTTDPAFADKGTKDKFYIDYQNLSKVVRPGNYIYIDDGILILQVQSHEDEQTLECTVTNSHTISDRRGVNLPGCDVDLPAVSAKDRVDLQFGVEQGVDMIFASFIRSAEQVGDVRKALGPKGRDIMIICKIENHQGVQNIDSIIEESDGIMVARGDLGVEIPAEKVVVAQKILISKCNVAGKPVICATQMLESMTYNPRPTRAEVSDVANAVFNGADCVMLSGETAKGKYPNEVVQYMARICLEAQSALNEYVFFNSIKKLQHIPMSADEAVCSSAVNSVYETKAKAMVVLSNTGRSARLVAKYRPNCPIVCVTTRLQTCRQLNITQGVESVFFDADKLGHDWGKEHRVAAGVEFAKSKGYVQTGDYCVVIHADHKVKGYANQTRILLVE
# Cytochrome P450 2D6 (Homo sapiens), sequence (P10635 whole entry, looked up): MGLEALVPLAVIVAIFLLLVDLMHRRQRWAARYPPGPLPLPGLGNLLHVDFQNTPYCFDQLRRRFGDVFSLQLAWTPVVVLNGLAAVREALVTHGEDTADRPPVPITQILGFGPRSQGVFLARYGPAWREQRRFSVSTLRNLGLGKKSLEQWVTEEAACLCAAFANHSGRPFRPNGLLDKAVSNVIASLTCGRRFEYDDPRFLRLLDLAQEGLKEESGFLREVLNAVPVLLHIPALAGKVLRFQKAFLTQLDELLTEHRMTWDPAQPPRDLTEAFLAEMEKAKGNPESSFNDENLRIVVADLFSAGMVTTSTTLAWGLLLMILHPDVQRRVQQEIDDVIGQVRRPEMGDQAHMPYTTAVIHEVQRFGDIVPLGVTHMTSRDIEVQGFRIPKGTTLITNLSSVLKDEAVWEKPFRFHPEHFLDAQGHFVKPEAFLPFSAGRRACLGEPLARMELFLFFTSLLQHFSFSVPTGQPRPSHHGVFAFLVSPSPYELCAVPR
# Guanine nucleotide-binding protein G(i) subunit alpha-1 (Homo sapiens), sequence (P63096 whole entry, looked up): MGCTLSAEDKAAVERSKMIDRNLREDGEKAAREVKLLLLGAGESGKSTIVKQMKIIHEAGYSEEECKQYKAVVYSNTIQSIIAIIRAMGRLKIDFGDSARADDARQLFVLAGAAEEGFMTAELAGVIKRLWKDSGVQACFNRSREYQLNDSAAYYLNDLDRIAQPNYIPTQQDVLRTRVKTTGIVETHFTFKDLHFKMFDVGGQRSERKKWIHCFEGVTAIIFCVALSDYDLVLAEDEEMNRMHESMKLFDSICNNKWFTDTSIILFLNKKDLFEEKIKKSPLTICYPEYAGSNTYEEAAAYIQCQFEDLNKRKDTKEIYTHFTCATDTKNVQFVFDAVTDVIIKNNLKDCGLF
# Cytochrome P450 2C9 (Homo sapiens), sequence (P11712 whole entry, looked up): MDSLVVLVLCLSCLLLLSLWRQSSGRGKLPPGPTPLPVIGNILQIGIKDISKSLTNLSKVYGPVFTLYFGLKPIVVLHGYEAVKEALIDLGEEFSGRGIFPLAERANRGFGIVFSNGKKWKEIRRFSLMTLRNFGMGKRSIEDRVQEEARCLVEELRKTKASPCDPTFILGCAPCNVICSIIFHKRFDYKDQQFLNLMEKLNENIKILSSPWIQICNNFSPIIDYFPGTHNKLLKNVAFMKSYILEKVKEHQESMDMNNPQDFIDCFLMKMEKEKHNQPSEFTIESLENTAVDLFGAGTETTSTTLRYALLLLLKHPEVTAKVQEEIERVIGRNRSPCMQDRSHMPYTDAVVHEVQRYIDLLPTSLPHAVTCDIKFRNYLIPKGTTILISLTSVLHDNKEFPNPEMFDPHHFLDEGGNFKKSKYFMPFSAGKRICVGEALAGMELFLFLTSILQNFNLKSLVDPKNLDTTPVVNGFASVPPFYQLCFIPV
# Cytochrome P450 3A4 (Homo sapiens), sequence (P08684 whole entry, looked up): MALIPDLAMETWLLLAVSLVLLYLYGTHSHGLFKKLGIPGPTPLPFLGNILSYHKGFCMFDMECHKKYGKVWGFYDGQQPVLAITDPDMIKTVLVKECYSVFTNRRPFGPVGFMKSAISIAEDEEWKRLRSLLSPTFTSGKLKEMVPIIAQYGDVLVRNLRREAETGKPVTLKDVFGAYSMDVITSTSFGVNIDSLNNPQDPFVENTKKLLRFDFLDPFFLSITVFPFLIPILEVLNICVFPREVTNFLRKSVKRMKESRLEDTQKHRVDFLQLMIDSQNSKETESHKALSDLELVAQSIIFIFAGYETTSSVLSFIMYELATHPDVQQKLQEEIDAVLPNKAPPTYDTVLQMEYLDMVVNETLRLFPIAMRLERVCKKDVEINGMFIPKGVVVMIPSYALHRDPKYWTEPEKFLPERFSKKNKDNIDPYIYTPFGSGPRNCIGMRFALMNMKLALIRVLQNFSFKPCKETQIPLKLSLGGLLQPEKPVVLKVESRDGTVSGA
# Cytochrome P450 2C19 (Homo sapiens), sequence (P33261 whole entry, looked up): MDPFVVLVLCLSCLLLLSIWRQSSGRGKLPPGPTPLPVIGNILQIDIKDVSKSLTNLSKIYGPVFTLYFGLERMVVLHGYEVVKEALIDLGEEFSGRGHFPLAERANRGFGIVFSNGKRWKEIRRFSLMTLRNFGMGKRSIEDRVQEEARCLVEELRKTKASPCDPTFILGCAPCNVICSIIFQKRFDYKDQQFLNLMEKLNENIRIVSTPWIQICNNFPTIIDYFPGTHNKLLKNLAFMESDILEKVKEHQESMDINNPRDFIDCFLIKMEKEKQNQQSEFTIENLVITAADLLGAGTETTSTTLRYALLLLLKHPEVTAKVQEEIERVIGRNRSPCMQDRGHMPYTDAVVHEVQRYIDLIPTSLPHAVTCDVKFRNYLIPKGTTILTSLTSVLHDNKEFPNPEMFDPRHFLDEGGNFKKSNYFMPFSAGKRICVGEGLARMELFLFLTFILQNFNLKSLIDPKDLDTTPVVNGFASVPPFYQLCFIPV
# Pyruvate kinase PKM (Homo sapiens), sequence (P14618 whole entry, looked up): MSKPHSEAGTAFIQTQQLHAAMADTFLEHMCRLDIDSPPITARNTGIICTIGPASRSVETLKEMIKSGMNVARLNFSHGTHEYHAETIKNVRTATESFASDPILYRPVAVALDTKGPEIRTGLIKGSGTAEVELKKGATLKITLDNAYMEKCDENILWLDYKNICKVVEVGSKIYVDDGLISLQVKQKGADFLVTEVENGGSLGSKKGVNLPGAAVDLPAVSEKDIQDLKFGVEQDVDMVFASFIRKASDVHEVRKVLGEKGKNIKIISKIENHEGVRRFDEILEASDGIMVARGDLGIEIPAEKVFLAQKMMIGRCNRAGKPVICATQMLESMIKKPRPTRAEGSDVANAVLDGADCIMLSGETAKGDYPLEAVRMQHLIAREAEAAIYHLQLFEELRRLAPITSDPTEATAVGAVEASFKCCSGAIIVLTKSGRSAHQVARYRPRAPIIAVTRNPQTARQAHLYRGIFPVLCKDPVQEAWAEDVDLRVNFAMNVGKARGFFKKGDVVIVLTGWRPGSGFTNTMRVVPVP
# Muscarinic acetylcholine receptor M1 (Rattus norvegicus), sequence (P08482 whole entry, looked up): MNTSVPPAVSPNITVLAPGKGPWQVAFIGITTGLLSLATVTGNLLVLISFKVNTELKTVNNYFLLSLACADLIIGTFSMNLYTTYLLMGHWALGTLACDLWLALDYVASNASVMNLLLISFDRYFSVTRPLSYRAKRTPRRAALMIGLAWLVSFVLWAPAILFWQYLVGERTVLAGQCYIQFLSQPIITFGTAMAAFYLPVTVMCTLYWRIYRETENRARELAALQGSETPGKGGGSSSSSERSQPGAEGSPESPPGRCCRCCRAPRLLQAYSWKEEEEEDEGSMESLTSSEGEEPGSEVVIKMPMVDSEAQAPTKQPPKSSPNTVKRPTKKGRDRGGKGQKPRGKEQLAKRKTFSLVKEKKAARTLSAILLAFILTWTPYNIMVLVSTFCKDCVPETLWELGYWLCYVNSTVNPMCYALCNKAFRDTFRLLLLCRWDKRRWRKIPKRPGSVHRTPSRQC
structure (smiles),measurement,setting,value
CN(C)CC[C@H](c1ccc(Cl)cc1)c1ccccn1,outcome,[1],inactive
same,Potency,[2],inactive
same,outcome,[3],inactive
same,outcome,[4],inactive
same,outcome,[5],inactive
Cc1cc(O)c2c(c1)C(=O)c1cccc(O)c1C2=O,outcome,[6],inactive
same,outcome,[7],inactive
same,outcome,[8],inactive
same,outcome,[9],inactive
same,outcome,[10],inactive
same,outcome,[11],inactive
same,outcome,[12],inactive
same,outcome,[13],inactive
same,outcome,[14],inactive
same,outcome,[15],inactive
OCC(O)C(O)C(O)CO (stereo not given),Potency,[16],inactive
same,outcome,[10],inactive
same,outcome,[12],inactive
O=c1c(O)c(-c2ccc(O)c(O)c2)oc2cc(O)ccc12,Potency,[2],20 µM (active)
same,Potency,[16],39.8 µM (active)
same,outcome,[17],inactive
same,Potency,[18],inactive
same,Potency,[19],inactive
same,outcome,[10],inactive
COc1ccc2c(c1OC)C(=O)OC2[C@H]1c2c(cc3c(c2OC)OCO3)CCN1C (stereo not given in full),outcome,[1],inactive
same,outcome,[17],inactive
same,Potency,[18],15.8 µM (active)
same,Potency,[19],1.26 µM (active) and 316 nM (active) and 398 nM (active)
same,outcome,[3],inactive
same,outcome,[20],inactive
same,outcome,[4],inactive
CCOC(=O)C1=C(C)NC(=S)NC1c1cccc(O)c1 (stereo not given),outcome,[17],inactive
Cc1ccc(O)c(C(CCN(C(C)C)C(C)C)c2ccccc2)c1 (stereo not given),Potency,[16],inactive
same,outcome,[10],inactive
same,outcome,[12],inactive
CCC(C(=O)O)C1CCC(C)C(C(C)C(O)C(C)C(=O)C(CC)C2OC3(C=CC(O)[C@@]4(CC[C@](C)(C5CC[C@@](O)(CC)C(C)O5)O4)O3)C(C)CC2C)O1 (stereo not given in full),outcome,[10],inactive
same,outcome,[12],inactive
CCCCCCCCCCCC(CC1OC(=O)C1CCCCCC)OC(=O)C(CC(C)C)NC=O (stereo not given),outcome,[10],inactive
same,outcome,[12],inactive
CC(Cc1ccc(O)c(O)c1)(NN)C(=O)O (stereo not given),outcome,[10],inactive
same,outcome,[12],inactive
Oc1cc2c(cc1O)C1c3ccc(O)c(O)c3OCC1(O)C2 (stereo not given),outcome,[17],inactive
same,outcome,[10],inactive
same,outcome,[12],inactive
COC(=O)C1C2CC3c4[nH]c5cc(OC)ccc5c4CCN3CC2CC(OC(=O)c2cc(OC)c(OC)c(OC)c2)C1OC (stereo not given),outcome,[17],inactive
C[C@@]12C(=O)OC(=O)[C@@]1(C)C1CCC2O1,Potency,[16],inactive
same,outcome,[10],inactive
same,outcome,[12],inactive
c1coc(CNc2ncnc3nc[nH]c23)c1,outcome,[10],inactive
same,outcome,[12],inactive
O=C(O)C=Cc1ccc(Cn2ccnc2)cc1,outcome,[17],inactive
same,Potency,[18],0.0794 µM (active)
COc1ccc([C@@H]2CNC(=O)C2)cc1OC1CCCC1,Potency,[2],inactive
same,outcome,[17],inactive
same,Potency,[18],inactive
same,Potency,[19],inactive
COc1ccc(C(C)=O)c(O)c1,Potency,[16],1.26 µM (active)
same,outcome,[17],inactive
same,outcome,[10],inactive
same,outcome,[12],inactive
